Assay outcomes from PubChem BioAssay.
Hits are enriched below; roughly 2.8% of the tested compounds scored in any of these assays.
sPLA2-III inh: human group III sPLA2 inhibitors, primary screen, biochemical, QFRET, BODIPY PC-A2 liposome substrate | Group 3 secretory phospholipase A2 (Homo sapiens), Q9NZ20 | QFRET BODIPY PC-A2 liposome hydrolysis, fluorescence | inhibition, % at 12.2 µM | 370,000 compounds, 0.56% hits;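 active means inhibition above mean plus 3 SD of compounds lying within the high and low control bounds, cut at about 19% in these data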
Target sequence (Q9NZ20 whole entry, looked up): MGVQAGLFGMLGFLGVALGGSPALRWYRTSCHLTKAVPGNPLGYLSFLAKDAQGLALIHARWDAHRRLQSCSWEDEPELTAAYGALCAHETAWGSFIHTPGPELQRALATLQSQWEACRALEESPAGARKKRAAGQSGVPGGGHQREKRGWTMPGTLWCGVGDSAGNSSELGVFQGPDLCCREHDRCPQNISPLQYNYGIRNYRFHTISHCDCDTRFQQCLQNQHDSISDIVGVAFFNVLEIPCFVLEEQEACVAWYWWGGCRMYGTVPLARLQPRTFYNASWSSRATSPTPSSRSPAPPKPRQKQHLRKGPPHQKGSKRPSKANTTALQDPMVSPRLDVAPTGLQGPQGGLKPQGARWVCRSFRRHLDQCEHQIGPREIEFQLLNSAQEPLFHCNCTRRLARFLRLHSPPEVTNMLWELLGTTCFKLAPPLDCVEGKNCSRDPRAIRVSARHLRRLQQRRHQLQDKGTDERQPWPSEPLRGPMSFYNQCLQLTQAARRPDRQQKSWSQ
rCAG binder: binders of r(CAG) RNA repeats, primary screen, biochemical, fluorescence; AID 651821, 2012; inhibition, % at 3 µM; r(CAG) RNA repeat, TO-PRO-1 dye displacement fluorescence; 370,000 compounds, 1.3% hits;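 active means inhibition above the plate cutoff, the mean of all test compounds on that plate plus 3 SD, cut at about 35% in these data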;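 further: higher means more dye released from RNA so lower well fluorescence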
MsrA inh: bovine MsrA enzyme inhibitors, primary screen, biochemical, absorbance, HTS; Methionine sulfoxide reductase A (Bos taurus); purified bovine MsrA, absorbance read-out; inhibition, % at 15.5 µM; 360,000 compounds, 0.75% hits; AID 651718, 2012
MsrA act: bovine MsrA enzyme activators, primary screen, biochemical, absorbance, HTS; Methionine sulfoxide reductase A (Bos taurus); purified bovine MsrA, absorbance read-out; activation, % at 10.6 µM; 360,000 compounds, 0.3% hits; AID 602163, 2012; in the data active means activation above about 7.5%
MsrA activ conf: bovine MsrA activators, retest, confirmation, biochemical, absorbance, HTS. shares compounds with MsrA act. AID 602270, 2012. 1,000 compounds, 12% hits. activation, % at 10.6 µM. purified bovine MsrA, absorbance read-out; in the data active means activation above about 4%;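 further: enzyme coupled to thioredoxin and thioredoxin reductase with NADPH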
MsrA conf: bovine MsrA inhibitors, retest, confirmation, biochemical, absorbance, HTS | inhibition, % at 15.5 µM | purified bovine MsrA, absorbance read-out | 2,300 compounds, 41% hits | AID 651822, 2012 | shares compounds with MsrA inh;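 further: coupled to thioredoxin reductase with NADPH and selenocystamine and DMSO as substrate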
hGIII sPLA2 conf: human group III sPLA2 inhibitors, confirmation, biochemical, QFRET, triplicate; shares compounds with sPLA2-III inh; recombinant hGIII-sPLA2, BODIPY PC-A2 QFRET fluorescence; inhibition, % at 12.2 µM; 2,000 compounds, 34% hits; AID 743280, 2014;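 active means mean inhibition across triplicates above the hit cutoff set in the earlier primary screen, cut at about 19% in these data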
BODIPY interf: 535nm fluorescence optical interference, confirmation, artefact control for HGIII-sPLA2 inhibitor project, biochemical, QFRET; shares compounds with sPLA2-III inh; BODIPY FL product fluorescence interference; inhibition, % at 12.2 µM; 2,000 compounds, 8.5% hits;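 active means average inhibition above the solvent-only control mean plus 3 SD, cut at about 6% in these data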
Numbers stand for hits; - = inactive; . = not tested or not shown; ! = not active in a repeat. Unless noted, no stated cut-off is given here; in the data, active means inhibition above about 4.5%; inactive means the rest.

SMILES	sPLA2-III inh	rCAG binder	MsrA inh	MsrA act	MsrA conf	others
COCCCNc1nc2nonc2nc1N1CCN(Cc2cccc(C)c2)CC1	-	-	-	-	.
CCOC(=O)C1=Nc2ccccc2C1=[N+]=[N-]	-	-	5.7	-	-
CCN(CC)S(=O)(=O)c1nnc(NC(=O)c2ccco2)s1	-	-	6.6	-	-
COc1cc(/C=C/C2=NNC(=O)CC2)cc(OC)c1OC	-	-	8.2	-	-
Cc1cccc(C(=O)Nc2cc(Cl)ccc2-n2cncn2)c1[N+](=O)[O-]	-	-	7.3	-	4.8
COc1cc(-c2nnc(SCC(=O)NC3CCCC3)n2C)cc(OC)c1O	-	-	-	-	.
COc1ccc(C2CC(=O)Oc3c(C(CCN4CCN(c5ccccc5)CC4)c4ccc(N(C)C)cc4)c(OC)cc(OC)c32)cc1 (configuration not stated)	-	-	-	-	.
Cc1ccnc(N=Cc2nc(-c3ccccc3Br)oc2O)c1	-	-	6.5	-	-
O=C1C=C(/C=C/c2ccccc2)C[C@@H](c2ccc(F)cc2)C1	-	-	-	-	.
S=c1[nH]c2cc(Cl)ccc2s1	24	-	-	12	.	MsrA activ conf=4.8;hGIII sPLA2 conf=21;BODIPY interf=-
CCCCOC(=O)Nc1ccccc1C(=O)N1CCCC1	22	-	-	15	.	MsrA activ conf=-;hGIII sPLA2 conf=-;BODIPY interf=-
ON1C2CCCCC2N(O)C1c1ccccc1C(F)(F)F (configuration not stated)	-	-	-	-	.
Cc1cc(NS(=O)(=O)c2ccc(NC(=O)/C=C/c3ccco3)cc2)nc(C)n1	-	-	6.7	-	4.8
CCN1CCN(CCCNC(=O)c2cc3cc4ccc(OC)cc4nc3o2)CC1	.	.	.	-	.
O=C(Nc1cccc2c1CCCC2)c1cc(C2CCCCN2C(=O)OCCF)on1 (configuration not stated)	-	-	-	-	.
CC(=O)Nc1ccc(NC(=O)c2cc(=O)c3cc(C)cc(C)c3o2)cc1	-	-	-	-	.
Cc1cccc(CC(=O)NCC2CCCCC2)c1	.	.	.	-	.
O=[N+]([O-])c1cc(/C=N/n2c(-c3cccnc3)n[nH]c2=S)ccc1Cl	-	-	11.6	-	6.8
C/C(=N\O)C(C)/[N+]([O-])=C/c1nc(C)c(C)n1O (configuration not stated)	-	-	5.2	-	-
Cc1cc(OCc2ccccc2)ccc1/C(O)=C1/C(=O)C(=O)N(Cc2cccnc2)C1c1ccncc1 (configuration not stated)	-	-	-	-	.
O=Cc1cccn1Cc1ccccc1[N+](=O)[O-]	-	-	-	-	.
COc1ccc(/C=N/NC(=O)c2cc3c(ccc4ccccc43)o2)c(OC)c1	-	-	-	-	.
CCCC(c1nnnn1CCOC)N(Cc1cc2cc(C)c(C)cc2[nH]c1=O)CC1CCCO1 (configuration not stated)	-	-	-	-	.
O=C(O)c1cc(N/N=C/c2ccc(N3CCOCC3)cc2)ccc1Cl	-	-	4.8	-	5.8
CN(C)C1N(C(=O)c2ccccc2)N=C2c3ccccc3S(=O)(=O)N21 (configuration not stated)	-	-	-	-	.
SMILES	sPLA2-III inh	rCAG binder	MsrA inh	MsrA act	MsrA conf	others
CC1(C)Cc2c(cnn2-c2ccc(F)cc2)C(NC(=O)c2ccc(=O)oc2)C1 (configuration not stated)	-	-	6.4	-	5.5
COc1ccc(N2CC(C(=O)Nc3ccc([N+](=O)[O-])cc3Br)CC2=O)cc1 (configuration not stated)	-	-	-	-	.
O=C(Nc1nnc(/C=C/c2ccccc2)s1)c1ccco1	-	-	5.8	-	-
CC1=C(c2ccc(F)cc2)[N+](=O)C(C)(C)N1[O-]	-	-	4.8	-	-
CNC1=C(N(C(C)=O)c2ccc(Br)cc2)C(=O)c2ccccc2C1=O	-	-	36.4	-	5.5
CC(=O)N(c1ccc2oc(=O)sc2c1)S(=O)(=O)c1ccccc1	-	-	-	-	.
CC(=O)Nc1ccc(S(=O)(=O)NC2=C(N3CCN(Cc4ccccc4)CC3)C(=O)c3ccccc3C2=O)cc1	21!	-	-	8.1!	.	MsrA activ conf=-;hGIII sPLA2 conf=25;BODIPY interf=-
CC(=O)c1ccc(N2CCN(S(=O)(=O)c3cccc4nsnc34)CC2)cc1	-	-	4.7	-	-
c1cnn(-c2cncc(-n3cccn3)n2)c1	-	-	14	-	10
COc1ccc(CNC(=O)c2ccc(=O)oc2)cc1OC	-	-	9.9	-	8.7
Cc1ccccc1Nc1n[nH]c(C)c1[N+](=O)[O-]	-	-	-	-	.
COC(=O)CC/C(C)=N\Nc1ccc([N+](=O)[O-])cc1[N+](=O)[O-]	-	-	6.3	-	9.5
C[C@H]1COC(=O)[C@H](NC(=O)OCC2c3ccccc3-c3ccccc32)C/C=C\C[C@H](CC(=O)N(CCO)Cc2ccccc2)C(=O)N1	-	-	-	-	.
CC(C)(Sc1cc(C(C)(C)C)c(O)c(C(C)(C)C)c1)Sc1cc(C(C)(C)C)c(O)c(C(C)(C)C)c1	-	-	-	-	.
Cc1ncc(CO)c(CNc2ccc(-c3nc4ccccc4[nH]3)cc2)c1O	-	-	6.4	-	5.2
O=c1[nH]ncc(N/N=C\c2ccc(O)cc2O)c1Cl	-	-	6.5	-	6.2
O=C1CSC(=S)N1Nc1ccccc1	-	-	-	-	.
COc1ccc(C(C)(C)C)cc1NC(=O)CNc1cccc2ccccc12	-	-	-	-	.
CCCN(CC(=O)Nc1ccc(Cl)cc1Cl)Cc1cc(=O)n2ccsc2n1	-	-	-	-	.
CS(=O)(=O)c1ccc(-c2csc(C(O)(c3ccccc3)C(F)(F)F)n2)cc1 (configuration not stated)	-	-	-	-	.
Cc1ccc(C(=O)COC(=O)c2cccc(NC(=O)c3ccc([N+](=O)[O-])cc3[N+](=O)[O-])c2)cc1	-	-	-	-	.
CCOc1cc(/C=N/NC(=O)c2cccs2)ccc1OC(=O)N1CCOCC1	-	-	4.8	-	-
Cc1ccc(C)c(S(=O)(=O)Nc2ccc3cn[nH]c3c2)c1	-	-	-	-	.
S=c1[nH]nc2ccc3ccccc3n12	26	-	-	11	.	MsrA activ conf=-;hGIII sPLA2 conf=23;BODIPY interf=-
C/C(CCC(C)C)=N\Nc1ccc(S(N)(=O)=O)cc1[N+](=O)[O-]	-	-	10	-	7.8
